The panel holds about 79,000 compounds, 15% with a hit somewhere; the sample as a whole holds those more often. A number with no mark means an inactive call. Calls of active or inactive are those of the source. Rule as the data show it: active = growth inhibition above about 70%; inactive = the rest.
Test: NCI Yeast Anticancer Drug Screen. Data for the rad50 strain (AID 155);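 also: 0% = growth of vehicle-only cultures of the same strain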
Conditions: S. cerevisiae rad50 strain growth inhibition, hits give high values
Method: Growth inhibition of yeast strains with defined genetic alterations is measured as a screen for potential anti-cancer activity. Selected strains with alterations in DNA damage repair or cell cycle control were exposed to compounds and growth inhibition was measured relative to vehicle treated controls. The strain used in this assay is rad50

[1] = at 5.0 µM (retest, dose inferred, filed as 0.5)
[2] = at 50.0 µM (retest, dose inferred, filed as 5.0)

Row | Compound | growth inhibition [1] [%] | growth inhibition [2] | growth inhibition (at 50.0 µM)
1 | CC(C)/C(Cl)=N\OC(=O)Nc1ccc(S(N)(=O)=O)cc1 | 15 | 30% | 12.7%
2 | O=[N+]([O-])c1ccc(Cc2nc3ccccc3s2)cc1 | 32 | 82% (active) | 36.8%
3 | CC(CCNCCC#N)CC(C)(C)C (configuration not stated) | 6 | 66% | 76.9% (active)
4 | CS/C(N)=N/NC(=O)CCC(=O)Nc1cc(Cl)c(Cl)cc1Cl | 3 | 16% | 24.7%
5 | CS(=O)(=O)OCCN(CCOS(C)(=O)=O)c1ccc(C=Nc2cccc(Cl)c2)cc1 | 35 | 90% (active) | 92.7% (active)
6 | O=CNNC(=O)Nc1ccc(Cl)cc1 | 19 | 25% | -1.5%
7 | CC(=O)[O-].CC(=O)[O-].CC(=O)[O-].CC(=O)[O-].Cn1c(=O)c2[nH]cnc2n(C)c1=O.Cn1c(=O)c2[nH]cnc2n(C)c1=O.[Rh+2].[Rh+2] | 3 | 20% | 43.3%
8 | CCC[CH2][Sn]([CH2]CCC)([S]/C(C#N)=N/N=C/c1ccc(N(C)C)cc1)[S]/C(C#N)=N/N=C/c1ccc(N(C)C)cc1 | 57 | 98% (active) | 97% (active)
9 | CNC(=O)N/N=C/c1ccc([N+](=O)[O-])o1 | 12 | 40% | 65.2%
10 | CCOc1c(N=Nc2ccccc2OC)c(C)nn1C(N)=S | 6 | 24% | 8.85%
11 | Cc1c(Cl)nc(-c2ccccc2)nc1C(=O)CCl | 43 | 78% (active) | 22.1%
12 | CCN(CC)CCCNc1ncc(C)c2c1c1ccc3c(O)cccc3c1n2C | 22 | 62% | 29.3%
13 | O=C1c2ccccc2C(=O)N1c1ccccc1 | -2 | -20% | 31.4%
14 | COc1ccc(C(=O)Nc2ccc(O)c(=O)cc2)cc1 | 2 | 42% | 93.5% (active)
